# A selection: hits, their analogues and other compounds. The true share with any hit is near 4.6%.
# TRHR PAM – qHTS for Small Molecule Agonists and Allosteric Enhancers of Human TRH Receptor: Primary Screen for Enhancers. Thyrotropin-releasing hormone receptor (Homo sapiens), P34981. TRHR cells, fluo-8 calcium fluorescence, EC20 TRH enhancement. enhancement, % at 2 µM. 360,000 tested, 0.66% active; in the data active = enhancement above about 30%
# Target sequence (P34981 whole entry, looked up): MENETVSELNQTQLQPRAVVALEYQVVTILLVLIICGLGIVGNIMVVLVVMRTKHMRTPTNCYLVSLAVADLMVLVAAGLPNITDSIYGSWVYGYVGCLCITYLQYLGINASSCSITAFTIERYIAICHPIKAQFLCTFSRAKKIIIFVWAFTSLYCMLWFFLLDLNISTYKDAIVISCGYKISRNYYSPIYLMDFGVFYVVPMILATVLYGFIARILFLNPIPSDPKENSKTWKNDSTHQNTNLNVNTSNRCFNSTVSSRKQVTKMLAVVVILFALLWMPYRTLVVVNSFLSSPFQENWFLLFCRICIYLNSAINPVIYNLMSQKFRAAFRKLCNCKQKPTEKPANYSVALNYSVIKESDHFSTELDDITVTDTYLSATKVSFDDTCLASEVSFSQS
#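 TRHR-expressing cells loaded with fluo-8 calcium dye were read kinetically (ex 480/em 530) during compound addition, then stimulated with an EC20 of TRH (10 nM final). Enhancement of the Gq-mediated intracellular calcium response was scored.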
# Epigenetic derep – Quantitative High-Throughput Screen for Regulators of Epigenetic Control; murine LDR cells, GFP reporter derepression, 30 h; Potency, µM (series often up to 53.9 µM), actives largely listed as activators; 280,000 tested, 0.2% active; active = well fitted activation curve with a large enough effect; inconclusive = small, poorly fitted or top-dose-only effect; note: nearly all actives have a fitted effect of over 60% in size
#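 GFP-positive cell count by laser-scanning cytometry (objects 20–120 um) after 30 h, 37 C compound exposure of murine LDR cells; reporter is CMV-GFP integrated at a silenced locus, inducible by HDAC or DNMT inhibitors.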
# D1 antagonist – Antagonist of Human D 1 Dopamine Receptor: qHTS; AID 504652, 2011; HEK293 TREx D1 cells, calcium flux, dopamine EC80; stronger effect = lower value; activity change, negative = inhibition, % at 10 µM; 360,000 tested, 3.2% active; in the data active = activity change below about -30%
#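 After overnight tetracycline induction at 30 C, force-coupled D1 HEK293 cells took up a no-wash calcium dye at room temperature. Compounds were added and monitored 180 s, and the response to EC80 dopamine was then recorded.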
# D1 PAM – Potentiators of Human D1 Dopamine Receptor: qHTS. HEK293 TREx D1 cells, calcium flux, dopamine EC20 potentiation. D(1A) dopamine receptor (Homo sapiens), P21728. AID 504651, 2011. potentiation, % at 10 µM. 360,000 tested, 0.036% active; in the data active = potentiation above about 30%
# D1 ag – Allosteric Agonists of the Human D1 Dopamine Receptor: qHTS. D(1A) dopamine receptor (Homo sapiens), P21728. HEK293 T-REx D1 cells, calcium flux, agonist mode. activation, % at 2 µM. 360,000 tested, 1% active. AID 504660, 2011
#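 Agonism was scored from calcium flux recorded over 180 s (1 read/s) after pintool compound addition, following a 10-cycle baseline. Cells were inducible force-coupled HEK293 TREx D1, plated overnight at 30 C and loaded with no-wash calcium dye.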
# TRHR agonist – qHTS for Small Molecule Agonists and Allosteric Enhancers of Human TRH Receptor: Primary Screen for Agonists. Thyrotropin-releasing hormone receptor (Homo sapiens), P34981. TRHR cells, calcium flux fluo-8, FDSS agonist mode. activation, % at 2 µM. 360,000 tested, 0.18% active
#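 Read-out: compound-evoked intracellular calcium rise in TRHR cells, fluo-8 dye, kinetic FDSS fluorescence at 1 s/cycle following a 10-cycle baseline. Cells cultured overnight before dye loading (30 min–1.5 h, RT).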
# A number is an active result; – = inactive; ? = inconclusive; · = no result shown; ! = not active in a repeat; [ ] = dose if it differs, or a comment. Cut-off read from the data, not from the text of the source, unless noted: active = activation above about 30%; inactive = the rest.
SMILES,TRHR PAM,Epigenetic derep,D1 antagonist,D1 PAM,D1 ag,TRHR agonist
COC(=O)CCC(C)C1CCC2C3C(O)C[C@@H]4CC(O)CC[C@@]4(C)C3CC(O)[C@]12C (some centres undefined),·,–,·,·,·,·
CCCCC[C@H](O)/C=C/C=C/C=C/[C@H](O)C/C=C\CCCC(=O)O,·,–,·,·,·,·
CN(Cc1ccccc1)C(=S)NC(=O)c1ccccc1,31,–,–,–,–,–
Cc1noc(C)c1C(=O)OCC(=O)N(C)C1CCS(=O)(=O)C1 (centres undefined),–,–,-80,–,–,–
Cc1cccc(CCNC(=O)c2nc(-c3ccc(Cl)cc3)n3c2CCCCC3)c1,–,–,–,–,–,–
Nn1c(SCc2cc([N+](=O)[O-])cc3c2OCOC3)nnc1-c1cccnc1,–,–,–,–,–,–
O=C(O)[C@H]1CCCN1,·,–,·,·,·,·
Cc1ccc(N=C2NC(=O)CC(C(=O)Nc3cc(C(F)(F)F)ccc3Cl)S2)cc1 (centres undefined),–,–,–,–,–,–
COc1ccc(C2CC(c3ccccc3)=NN2C(=O)CCC(=O)O)cc1 (centres undefined),33,·,–,–,–,–
Cc1ccc(N/C(N)=N/c2nc(C)cc(C)n2)cc1,–,–,-74,–,–,–
Cc1ccc(-c2nnc(Nc3cccc(Cl)c3)c3ccccc23)cc1S(=O)(=O)NCC1CCCO1 (centres undefined),–,–,–,–,–,–
Cc1ccc(C(=O)C(C)OC(=O)CNC(=O)c2ccc(Br)o2)cc1 (centres undefined),–,·,–,–,–,–
O=C(N/N=C/c1cc(Br)ccc1O)c1ccccc1Cl,–,–,-41.9,–,–,–
COc1cc(CN2CCC(Oc3cc(C(=O)NC4CC4)ccc3OC)CC2)cc(OC)c1,–,·,-75.2,–,–,–
CCOC(=O)NN1C(=O)c2ccccc2NC1c1ccccn1 (centres undefined),–,–,-30.4,–,–,–
CCc1noc(C)c1C(=O)N1CCN(S(=O)(=O)c2cc(C)ccc2C)CC1,–,·,-31.5,–,–,–
CSc1ccccc1OCc1cc(C(=O)NCc2cccc(C)n2)no1,–,·,–,–,–,–
O=C(CN1C(=O)CSc2ccc(C(F)(F)F)cc21)Nc1ccccc1,–,–,–,–,30.1,–
CC(C)c1ccc(Nc2cc(C(=O)NCCc3ccccc3)c3ccccc3n2)cc1,–,–,–,–,–,–
C=C(C)C(=O)C1CCCCC1,·,–,·,·,·,·
CCCCn1c(CCc2ccccc2)nc2cc3[nH]c(=O)c(C(C)C)nc3cc21,–,·,-82,–,–,–
CCCCN(CCCNC(=O)C1CCN(S(=O)(=O)N2CCOCC2)CC1)c1ccccc1,–,–,-35,–,–,–
CC(C)CC(=O)Nc1nnc(S(=O)(=O)N2CCc3ccccc32)s1,–,?,-46!,–,–,–
Cc1cccc(C)c1NC(=O)C[N+](C)(C)C,·,–,·,·,·,·
Cc1c(C(=O)OC2CCCCC2)[nH]c2c1C(=O)CC(c1ccc(F)cc1)C2 (centres undefined),–,–,–,–,–,–
SMILES,TRHR PAM,Epigenetic derep,D1 antagonist,D1 PAM,D1 ag,TRHR agonist
COc1cccc(CC2(CO)CCCN(C/C=C/c3ccccc3OC)C2)c1 (centres undefined),–,–,–,–,33,–
COc1ccc(N2CCN(S(=O)(=O)CCNC(=O)Cc3ccc(Cl)cc3)CC2)cc1,–,–,–,–,–,–
COc1ccc(CNC(=O)C2CCN(C(=O)N(C)C)CC2)c(OC)c1,–,–,–,–,–,–
CCOc1ccc(S(=O)(=O)N(CC(=O)Nc2ccc3c(c2)OCO3)c2ccc(C)cc2)cc1,–,–,–,–,–,–
O=C(NCc1ccccc1)C(c1ccccc1)N(Cc1ccc2c(c1)OCO2)C(=O)Cc1cccs1 (centres undefined),–,–,–,–,34,–
COCc1cc(C)nc(SCC(=O)Nc2ccc3c(c2)OCCO3)c1C#N,–,·,-31,–,–,–
COc1ccc(C(=O)NC(C)CCc2ccccc2)cc1[N+](=O)[O-] (centres undefined),–,·,–,–,–,–
COc1ccc(Br)cc1CN1CCCC(C(=O)N2CCCCCC2)C1 (centres undefined),–,–,-34,–,–,–
O=C(CN1C(=O)NC(Cc2ccccc2)C1=O)Nc1ccc(F)cc1 (centres undefined),–,–,-86,–,–,–
Cn1cnc(S(=O)(=O)N2CCCC(C(=O)NCc3ccc(F)cc3)C2)c1 (centres undefined),–,–,–,–,–,–
Cc1ccc(-n2ncc3c(NCCc4ccccc4)ncnc32)cc1C,–,–,-58.9,–,–,–
Cc1cccc2cc(CN(Cc3ccco3)S(=O)(=O)c3ccc4c(c3)OCCO4)c(=O)[nH]c12,–,–,-51,–,–,–
c1ccc(-c2nc(N3CCCCC3)nc3ccccc23)cc1,–,–,–,–,–,–
COc1ccccc1NCC(O)Cn1c2ccccc2c2ccccc21 (centres undefined),–,–,–,–,–,–
N#Cc1ccc(Sc2ccccn2)c([N+](=O)[O-])c1,–,–,-60,–,–,–
CCCC(=O)OCCNc1cc(Sc2nccn2C)c2nonc2c1[N+](=O)[O-],–,–,-32,–,–,–
COc1ccc(NCc2cccn2-c2nnc(N3CCCCC3)s2)cc1OC,–,–,–,–,–,–
Cc1cc(C)cc(NC(=O)Cn2nnc(C(=O)NCc3ccc4c(c3)OCO4)c2N)c1,–,·,-32,–,–,–
COc1ccc(NC(=O)C2CCN(S(=O)(=O)c3c(C)noc3/C=C/N(C)C)CC2)cc1,–,·,-34,–,–,–
Cc1ccc(NC(=O)C2CCCN(S(=O)(=O)c3c(C)n[nH]c3C)C2)cc1C (centres undefined),–,–,–,–,–,–
O=C(COc1ccc2c(c1)OCO2)Nc1cccc(F)c1,–,·,-44,·,–,–
CCn1c(=O)c(CCC(=O)NCCN2CCOCC2)c(C)c2c(C)nn(-c3cccc(C)c3)c21,–,·,–,–,–,–
